Only some compounds are listed: those with a hit (about 12% of all), similar ones and a draw of the others.
Pf growth 48h: inhibits P. falciparum growth in the first generation, 48 h; Potency, µM (titrated, usually from 28.7 µM), without a hit: at the highest dose activity change, negative = inhibition, usual class: inhibitors; AID 504832; 310,000 tested, 5.9% active; P. falciparum luciferase growth in erythrocytes, 48 h; also: % is scaled to controls: 0 for no effect and ±100 for the full control effect
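Luciferase-expressing parasites in RBCs, 2% Hct / 0.1% parasitemia final; RPMI 1640 + 0.5% Albumax; 37 C, 5% CO2, one generation; luminescence read-out, lower signal = inhibition.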
Pf growth 96h: P. falciparum growth inhibition at 96 hours; P. falciparum luciferase reporter growth, 96 h; Potency, µM (series often up to 28.7 µM), without a hit: at the top dose activity change, negative = inhibition, most hits filed as inhibitors; 320,000 tested, 6.9% active; also: % is scaled to controls: 0 for no effect and ±100 for the full control effect
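Luminescence readout: decreased luciferase signal marks inhibited growth of reporter-expressing P. falciparum in infected red cells (2% hematocrit, 0.05% parasitemia final), exposed to compound two generations (96 h, 37 C, 5% CO2).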
Sm TGR inh: inhibitors of Schistosoma mansoni thioredoxin glutathione reductase | 360,000 tested, 3% active | Q962Y6 | Potency, µM (titrated, usually from 114 µM), inactives show at the highest dose activity change, negative = inhibition, usual class: inhibitors | purified TGR, DTNB reduction, TNB absorbance 405 nm; also: % is scaled to controls: 0 for no effect and ±100 for the full control effect; nearly all actives have a fitted effect of over 60% in size
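TGR 20 nM + NADPH 100 uM (dispensed conc.), cpd preinc 15 min RT; start with NADPH (500 uM addition) then DTNB (15 mM addition). Kinetic TNB absorbance, 405 nm filter. Four-parameter Hill fit across titration.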
SARS PLpro yeast: inhibitors of SARS-CoV papain-like protease in yeast; S. cerevisiae expressing SARS-CoV PLpro, growth rescue; Potency, µM (doses to about 32.9 µM), inactives show at the highest dose activity, positive = growth rescue, actives largely listed as activators; 330,000 tested, 0.19% active; calls by dose curve; also: 0% is about no effect; nearly all actives have a fitted effect of over 55% in size
Active calls of the source: *; ? = inconclusive; · = no result shown; ! = not active in a repeat; [ ] = another dose, or the depositor's remark. Unless noted, calls follow the shape of the dose curve; as a rule, active = well fitted curve in the direction sought with a large enough effect; inconclusive = small, poorly fitted or top-dose-only effect, or another doubt; inactive = no such curve, though single readings can be large; an effect the other way counts as inactive or inconclusive. Potency is read from the fitted curve at half-maximal effect.

SMILES	Pf growth 48h	Pf growth 96h	Sm TGR inh	SARS PLpro yeast
COc1cc2[nH]c(=O)n(Cc3ccc(C(=O)N4CCN(c5cccc(C)c5C)CC4)cc3)c(=O)c2cc1OC	·	·	-10%	·
O=C(Nc1cccc(S(=O)(=O)N2CCOCC2)c1)c1cn(-c2ccccc2)nc1-c1ccccc1	-28%	10µM*	-5%	11%
Cc1ccc(C)c(S(=O)(=O)NCCc2csc(-c3ccc(Cl)cc3)n2)c1	·	·	1%	·
Cc1cc(C(=O)NNC(=S)NCc2ccco2)n(C)n1	17%	15%	22µM*	9%
O=C(O)[C@@H](O)[C@@H](O)[C@H](O)[C@H](O)CO	6µM*	8.5µM*	·	·
CCn1cc(C(=O)NCCN(C)C)c(=O)c2cc(F)c(N3CCN(C)CC3)cc21	?	?	-1%	1%
Cc1cccc(-n2c(=O)c3ccccc3n(Cc3ccccc3)c2=O)c1	·	·	9%	·
Cc1ccc(C2=NN=C(NC(=O)CSc3nnc4c5ccccc5n(C)c4n3)SC2)cc1	3.3µM*	18%	0%	-82%
Cn1c(=O)n(Cc2ccccc2)c(=O)c2c1nc1n2CCN1Cc1ccco1	-21%	?	-2%	-5%
CCOC(=O)C1CCN(C(=O)Nc2ccc3c(c2)nc(C)n3C)CC1	348%	?	2%	7%
COc1ccc(S(=O)(=O)N2CCC(C(=O)Nc3ccc(Oc4ccccc4)cc3)CC2)cc1	·	·	7%	·
COc1ccc(OC)c(NC(=O)CCCSc2ccccc2)c1	?	11%	-2%	-27%
CN(C)C1(CNC(=O)C2CCN(S(=O)(=O)c3ccccc3C(F)(F)F)CC2)CCCCC1	?	?	-5%	0%
CCCCCC(=O)N[C@@H](c1ccccc1)[C@@H](O)C(=O)O[C@H]1C[C@@]2(O)[C@@H](OC(=O)c3ccccc3)C3[C@](C)(C(=O)[C@H](O)C(=C1C)C2(C)C)[C@@H](OC1OCC(O)C(O)C1O)C[C@H]1OC[C@@]31OC(C)=O (some centres undefined)	?	0.17µM*	-10%	4%
Cc1ccc(C)c(N(CC(=O)NC2CCCC2)S(=O)(=O)c2ccccc2)c1	-17%	13µM*	0%	?
O=c1[nH]c(CN2CCN(Cc3ccccc3)CC2)nc2scc(-c3ccccc3)c12	?	-11%	2%	3%
CCn1cc(S(=O)(=O)CC(=O)Nc2ccc(C)cc2)c2ccccc21	6%	2.6µM*	0%	7%
COc1ccc(CS(=O)c2nc(C)cc(C)c2S(C)(=O)=O)cc1 (centres undefined)	12µM*	30%	3%	0%
CCOC(=O)c1ccc(N2N=C(C)/C(=C/C=C/c3ccco3)C2=O)cc1	-13%	13µM*	?	3%
Cc1ccccc1OCc1nnc(SCC(=O)Nc2ccc3nc(SCC(=O)Nc4ccccc4)sc3c2)n1C	13µM*	10µM*	6%	5%
CCOc1cc(C2CC(=O)NC3=C2C(=O)C(C(=O)OC)C(C)C3)cc(Cl)c1O (centres undefined)	1.2µM*	-43%	-35%	5%
CCCCCc1nc2c(c(=O)c3ccccc3n2C)c(=O)n1C1CCCCCC1	?	12µM*	2%	-3%
CCOc1ccc(C(CC(=O)Nc2cc(C)c(Cl)cc2OC)N2Cc3ccccc3C2=O)cc1OC (centres undefined)	·	·	1%	·
COc1ccc(CCNC(=O)CCCn2c(=O)c3cccn3c3cccnc32)c(OC)c1	?	10µM*	-9%	1%
COc1ccc(-c2nnc(SCC(=O)c3ccc(O)cc3O)o2)cc1	9%	-3%	1%	9%
SMILES	Pf growth 48h	Pf growth 96h	Sm TGR inh	SARS PLpro yeast
Cc1nn(-c2ccccc2)c(C)c1/C=N/NC(=O)c1cc(-c2ccccc2)n[nH]1	15µM*	9.3µM*	-4%	-11%
CCn1c(/C=C2\C(=O)N(C(C)C)c3ccccc32)nc2ccccc2c1=O	3.7µM*	?	2%	-2%
COc1ccc(S(=O)(=O)Cc2ccc(C(=O)N3CCN(Cc4ccccc4)CC3)o2)cc1	-21%	20%	?	14%
Nc1scc2c(C(=O)N/N=C/c3ccc(Cl)cc3)nn(-c3ccccc3)c(=O)c12	?	5.2µM*	-4%	-1%
S=C(NCCC(c1ccccc1)c1ccccc1)Nc1ccccc1Cl	?	4.7µM*	2%	18%
Cn1c(=O)c(=O)n(C)c2cc([N+](=O)[O-])c(N3CCOCC3)cc21	10%	6%	-18%	-1%
CCCCn1c(O)c(C=NC2CC3CCC2(C)C3(C)C)c(=O)[nH]c1=O (centres undefined)	10µM*	?	-13%	1%
CCOC(=O)c1ccc(NC(=O)c2ccc3c(c2)c(C)c(C)n3Cc2ccc(F)cc2)cc1	·	·	13%	·
O=C(O)CCn1c2c(c3ccccc31)C[C@H](NS(=O)(=O)c1ccc(F)cc1)CC2	-4%	2%	·	·
COc1ccc(N(C(=O)/C=C/C(=O)Nc2cc(C)on2)C(C(=O)NC2CCCC2)c2ccccc2C)cc1 (centres undefined)	9.3µM*	5%	-7%	5%
COc1ccc(OC2C(=O)N(c3cc(C)ccc3C)C2c2ccc(OC)c(OC)c2)cc1 (centres undefined)	7.4µM*	20%	2%	6%
COCCCNC(=O)c1ccc2c3c(onc13)-c1ccccc1C2=O	-88%	-24%	0%	-8%
O=C(c1ccccc1)n1nc(-c2ccco2)nc1NCc1ccccc1Cl	·	·	-19%	·
COCCNC(=O)c1ccc(N2CCCCC2)c(NS(=O)(=O)c2ccc(C)cc2)c1	5.2µM*	400%	-34%	2%
O=C(NCC1CCCO1)c1ccc(Cl)c(S(=O)(=O)N2CCCCC2)c1 (centres undefined)	?	2%	-10%	0%
COc1ccccc1-c1c(C(F)(F)F)oc2cc(OCC(=O)Nc3ccccc3C(F)(F)F)ccc2c1=O	?	5.2µM*	-10%	-9%
COc1ccccc1CN(Cc1cc2cc(C)ccc2[nH]c1=O)Cc1nnnn1CC1CCCO1 (centres undefined)	7.4µM*	10µM*	-13%	-2%
COC(=O)c1ccc(N2CCOCC2)c(F)c1	·	94%	10%	3%
O=C1CC(c2ccccc2Oc2cccc(Cl)c2)C(n2cncn2)C(=O)C1C1NCCc2ccccc21 (centres undefined)	0%	-14%	-5%	4%
O=C(c1ccc(OC2CCN(C/C=C/c3ccccc3)CC2)cc1)N1CCCC1	2.9µM*	10µM*	-14%	4%
CCn1c2ccccc2c2cc(NC(=O)C(=O)NCC3CCCO3)ccc21 (centres undefined)	?	-6%	1%	4%
O=c1c2ccccc2nc(N2CCN(c3cccc(Cl)c3)CC2)n1-c1ccccc1	·	·	2%	·
COc1ccccc1/C=c1\sc2nc(-c3ccccc3OC)nn2c1=O	1%	51%	7%	-2%
Cc1cc(C)c(S(=O)(=O)NCC(c2ccco2)N2CCc3ccccc3C2)c(C)c1 (centres undefined)	9.3µM*	?	-18%	1%
CCOc1cccc(C(=O)N(Cc2cccc(F)c2)C2CCS(=O)(=O)C2)c1 (centres undefined)	-7%	6%	-6%	9%
COc1ccc(CCNc2nc(SCc3cccc(Cl)c3)nc3ccccc23)cc1OC	·	·	0%	·
